Activity calls are given as the source filed them. Rule for the calls: active = hit-call score of the fitted dose curve at least 0.9, where 1 is the maximum; inactive = score below 0.9.
How the values were obtained:
[1] = APR_HepG2_CellCycleArrest_24hr: Apredica 24-hour HepG2 Assay for Cell Cycle Arrest (AID 2282905); details: imaging, actives raise or lower the signal;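 note: cell cycle arrest scored as ratio of 2N to 4N nuclear DNA content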
Outline: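 Compounds (0.39 to 200 uM, final DMSO 0.5% v/v) are applied to HepG2 cells for 24 hours; cells are then fixed, permeabilized and nuclei labeled with Hoechst 33342. Automated imaging measures DNA content, and activity is fitted in both directions against DMSO.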

[2] = APR_HepG2_NuclearSize_24hr: Apredica 24-hour HepG2 Assay for Nuclear Size (AID 2282907); details: high-content imaging, actives raise or lower the signal
Outline: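 Nuclear size is measured by fluorescence high-content imaging of Hoechst-labelled HepG2 nuclei after 24 hr of treatment (0.39–200 uM, 0.5% DMSO). Cells are fixed in 3.7% formaldehyde before staining, and DMSO serves as the baseline for bidirectional curve fitting.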

[3] = APR_HepG2_CellLoss_24hr: Apredica 24-hour HepG2 Assay for Cell Loss (AID 2282908); details: high-content imaging;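 for AC50: fit in both directions so a hit may be cell loss or gain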
Outline: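 Nuclear count serves as the viability measure: treated cells are fixed, permeabilized and labelled with Hoechst 33342, and six images per well are analysed to identify valid nuclei. Doses span 0.39–200 uM, and activity in either direction is scored against DMSO.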

[4] = APR_HepG2_MicrotubuleCSK_24hr: Apredica 24-hour HepG2 Assay for Microtubule CSK Stabilty (AID 2282909); details: HepG2 microtubule cytoskeleton imaging, actives raise or lower the signal
Outline: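 Compounds were applied to HepG2 cells for 24 hours across 0.39–200 uM in duplicate, with final DMSO at 0.5% v/v. Fixed, permeabilized cells were labeled for alpha-tubulin and nuclei, and tubulin fluorescence was quantified by imaging, fitted bidirectionally against DMSO.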

[5] = APR_HepG2_MitoticArrest_24hr: Apredica 24-hour HepG2 Assay for Mitotic Arrest (AID 2282910); details: high-content imaging, actives raise or lower the signal
Outline: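 High-content imaging of fixed HepG2 cells labeled with Hoechst 33342 and anti-phospho-histone H3, after 24 h treatment. Ten concentrations 0.39 to 200 uM in duplicate, final DMSO 0.5%; changes fitted both directions relative to DMSO.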

[6] = APR_HepG2_MitoMass_24hr: Apredica 24-hour HepG2 Assay for Mitochondrial Mass (AID 2282912); details: high-content imaging, actives raise or lower the signal
Outline: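 After 24 hr of treatment at 0.39 to 200 uM, HepG2 cells take up 250 nM MitoTracker Red CMXRos for 30 min and are then fixed with 3.7% formaldehyde. Per-well images are quantified, and any change in either direction is scored against solvent.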

[7] = APR_HepG2_p53Act_24hr: Apredica 24-hour HepG2 Assay for p53 Activation (AID 2282913); details: high-content imaging, actives raise or lower the signal;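 note: p53 protein immunofluorescence averaged per cell in HepG2 with Hoechst nuclei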
Outline: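 Human HepG2 liver cells; 24 hr cpd treatment, 0.39–200 uM, 0.5% DMSO final. Fixed in 3.7% formaldehyde, permeabilized with 0.5% Triton X-100, stained with anti-p53/Cy5 plus Hoechst 33342. Six images per well at 20x; gain or loss vs DMSO.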

[8] = APR_HepG2_CellCycleArrest_72hr: Apredica 72-hour HepG2 Assay for Cell Cycle Arrest (AID 2282914); details: high-content imaging, actives raise or lower the signal
Outline: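 Read-out is Hoechst-stained nuclear DNA content measured by automated fluorescence imaging (20x, six images per well), fitted in both directions relative to DMSO. Human HepG2 liver cells received 0.39–200 uM compound for 72 hr at 0.5% v/v DMSO.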

[9] = APR_HepG2_CellLoss_72hr: Apredica 72-hour HepG2 Assay for Cell Loss (AID 2282915); details: high-content imaging
Outline: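 Cell number comes from Hoechst 33342-labelled nuclei, imaged at 20x after 3.7% formaldehyde fixation. Dosing was 0.39–200 uM, ten concentrations in duplicate, 0.5% DMSO final, for 72 h. Bidirectional fit relative to DMSO baseline.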

[10] = APR_HepG2_P-H2AX_72hr: Apredica 72-hour HepG2 Assay for H2AX Phosphorylation (AID 2282916); details: imaging, actives raise or lower the signal;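 note: phospho-histone H2A.x immunostain intensity per cell marking DNA damage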
Outline: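 Human hepatoma HepG2 cells are dosed across ten concentrations (0.39 to 200 uM, 0.5% v/v DMSO) and incubated 72 hr. Phospho-histone H2A.x is then detected by antibody staining alongside c-Jun and Hoechst, and quantified by automated fluorescence imaging.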

[11] = APR_HepG2_MitoMembPot_72hr: Apredica 72-hour HepG2 Assay for Mitochondrial Membrane Potential (AID 2282917); details: imaging, actives raise or lower the signal
Outline: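 Membrane potential read by MitoTracker Red CMXRos (250 nM, 30 min, pre-fixation) fluorescence imaging of HepG2 after 72 hr exposure. Ten concentrations, 0.39–200 uM, duplicate wells, 0.5% DMSO; fitted in both directions against DMSO baseline.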

[12] = APR_HepG2_MitoticArrest_72hr: Apredica 72-hour HepG2 Assay for Mitotic Arrest (AID 2282918); details: high-content imaging, actives raise or lower the signal
Outline: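 Read-out is phospho-histone H3 immunofluorescence with Hoechst nuclear segmentation, imaged at 20x. Human HepG2 liver cells received ten concentrations (0.39–200 uM, final DMSO 0.5% v/v) for 72 hr before fixation. Gain or loss of signal was fitted relative to DMSO.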

[13] = APR_HepG2_MicrotubuleCSK_72hr: Apredica 72-hour HepG2 Assay for Microtubule CSK Stabilty (AID 2282919); details: HepG2 microtubule cytoskeleton, high-content imaging, actives raise or lower the signal
Outline: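 High-content imaging of alpha-tubulin staining in fixed HepG2 cells after 72 hr treatment with ten concentrations from 0.39 to 200 uM (0.5% DMSO). Fitting was bidirectional against DMSO; taxol served as positive control.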

[14] = APR_HepG2_P-H2AX_24hr: Apredica 24-hour HepG2 Assay for H2AX Phosphorylation (AID 2282920); details: high-content imaging, actives raise or lower the signal
Outline: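 HepG2, 24 hr, cpd 0.39–200 uM (10 conc, duplicate), DMSO 0.5% v/v final. Fix 3.7% formaldehyde, Triton X-100 permeabilize, anti-phospho-H2A.x 1:200 + Hoechst 2 ug/mL. Imaged, bidirectional fit vs DMSO.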

[15] = APR_HepG2_StressKinase_72hr: Apredica 72-hour HepG2 Assay for Stress Kinase (AID 2282921); details: HepG2 stress kinase (phospho-c-Jun) imaging, actives raise or lower the signal
Outline: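 After a 72 h compound treatment spanning 0.39 to 200 uM, formaldehyde-fixed cells are labelled for phosphorylated c-Jun and nuclei, imaged by automated fluorescence microscopy, and activity is fitted in both directions relative to DMSO controls.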

[16] = APR_HepG2_StressKinase_24hr: Apredica 24-hour HepG2 Assay for Stress Kinase (AID 2282922); details: HepG2 stress kinase (phospho-c-Jun) imaging, actives raise or lower the signal
Outline: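 High-content imaging of phospho-c-Jun immunofluorescence in fixed, permeabilized HepG2 cells after 24 h dosing. Ten concentrations, 0.39 to 200 uM, run in duplicate at 0.5% v/v DMSO; gain or loss of signal versus DMSO.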

[17] = APR_HepG2_MitoMass_72hr: Apredica 72-hour HepG2 Assay for Mitochondrial Mass (AID 2282924); details: high-content imaging, actives raise or lower the signal;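 note: MitoTracker Red CMXRos stain intensity per cell imaged as mitochondrial mass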
Outline: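 Readout is imaged MitoTracker Red (250 nM, 30 min, pre-fixation) signal, fitted bidirectionally against DMSO baseline. Human HepG2 liver cells received compound 0.39–200 uM in duplicate for 72 hr, final DMSO 0.5%.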

[18] = APR_HepG2_NuclearSize_72hr: Apredica 72-hour HepG2 Assay for Nuclear Size (AID 2282925); details: high-content imaging, actives raise or lower the signal
Outline: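 Nuclear size was read by high-content imaging of Hoechst 33342 stain after formaldehyde fixation. Compounds ran 72 h on HepG2 at 0.39 to 200 uM, with final DMSO 0.5% v/v. Curves fitted both directions relative to DMSO control.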

[19] = APR_HepG2_p53Act_72hr: Apredica 72-hour HepG2 Assay for p53 Activation (AID 2282923); details: high-content imaging, actives raise or lower the signal;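 note: average cellular p53 protein immunofluorescence intensity in HepG2 cells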
Outline: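 Imaging-based endpoint: after 72 hr compound exposure (up to 200 uM, 0.5% DMSO), fixed and permeabilized monolayers were labelled with anti-p53 antibody and imaged; signal change in either direction was fitted relative to DMSO controls.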

Measured: AC50

OCC(O)CO
active: [7] 0.0391 µM
not listed: [19]
inactive: all other assays above

CC(=O)[C@@]1(O)CC[C@H]2[C@@H]3CCC4=CC(=O)CC[C@]4(C)[C@H]3CC[C@@]21C
not listed: [7] | [19]
inactive: all other assays above

O=C(O)c1cccnc1
active: [12] 116 µM
not listed: [7] | [10] | [19]
inactive: all other assays above

Nc1nc(=S)c2[nH]cnc2[nH]1
active: [3] 21.4 µM | [8] 63.2 µM | [9] 17.9 µM | [10] 30.5 µM | [12] 21 µM
not listed: [7] | [19]
inactive: all other assays above

CCCCC(CC)COP(=O)(OCC(CC)CCCC)OCC(CC)CCCC (stereo not given)
active: [3] 37.7 µM | [5] 48.2 µM | [7] 71.1 µM | [9] 37.3 µM | [12] 31.5 µM | [13] 51.5 µM | [14] 68 µM | [19] 42.5 µM
not listed: [10]
inactive: all other assays above

CC(C)OC(=O)C(C)(C)Oc1ccc(C(=O)c2ccc(Cl)cc2)cc1
active: [8] 100 µM | [9] 103 µM
not listed: [7] | [10] | [19]
inactive: all other assays above

Cc1cc(SC2=C(O)C[C@@](CCc3ccc(N)cc3)(C(C)C)OC2=O)c(C(C)(C)C)cc1CO
not listed: [10]
inactive: all other assays above

Reference: PubChem BioAssay (EPA / NIEHS)
